# Dicer processing = inhibitors of human Dicer processing of pre-microRNA; Q9UPY3; cat-ELCCA pre-miR-21 Dicer processing, chemiluminescence; hits give high values; z-score at 25 µM; 47,000 tested, 6% active; in the data active means z-score above about 3, passing the limit was not always enough;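 further: higher signal means more uncleaved substrate so more Dicer inhibition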
# Numbers stand for hits; - = inactive. Only a selection was taken, and hits are over-represented in it overall.
SMILES,Dicer processing
CC(=NCCc1ccc(Cl)cc1)c1ccccc1O,5.2
COc1ccc(C2C3CCc4ccccc4C3=NN2C(=O)Nc2ccc(Cl)c(Cl)c2)cc1 (centres undefined),-
O=C(NCCO)C(=O)Nc1ccc(Br)cc1,-
CN(n1cnc2ccccc2c1=O)S(C)(=O)=O,3
CCCN(CCC)C(=S)Nc1cccc(OC)c1,-
Cc1ccc(/C=C/c2nn3c(-c4ccco4)nnc3s2)cc1,3.2
CC(C)(C)c1ccc(-c2nc(-c3ccccn3)no2)cc1,-
CC(C)(C)c1cc(NC(=S)NC(=O)c2ccccc2)n[nH]1,-
COc1cccc(-c2csc(=NCc3cccnc3)n2-c2ccccc2)c1,-
O=C(NNc1nccc(C(F)(F)F)n1)c1cc(C(F)(F)F)cc(C(F)(F)F)c1,-
CCCCCCCCC(=O)Nc1nc2c(s1)CCc1ccccc1-2,-
O=C(O)Cc1ccc2c(c1)OCCO2,-
O=[N+]([O-])c1ccc(Oc2n[nH]c3ccccc23)nc1,-
O=c1[nH]c(=O)n(Cc2ccccc2)c2nc[nH]c12,-
COc1ccc(OC)c(C2SCCN2S(=O)(=O)c2ccc(C)cc2)c1 (centres undefined),-
O=C(NCCCO)C(=O)Nc1ccc(Br)cc1,-
CCOC(=O)/C(N=Nc1ccccc1)=C(\C)O,-
CCCn1c2ccccc2c2ccccc21,-
O=C(CSc1ncccc1C(F)(F)F)c1cccc(C(F)(F)F)c1,-
CCOc1ccc(-c2nc(C#N)c(NCc3ccc(Cl)cc3)o2)cc1,-
CC(O)(CCO)C12CC3CC(CC(C3)C1)C2 (centres undefined),-
O=c1[nH]cnc2nc(N3CCOCC3)ncc12,-
CCCN1C(=O)N(C)C2NC(=O)NC21 (centres undefined),-
Cc1cc(Sc2ccccn2)nc(N)n1,-
CC(C)(C)c1ccc(-c2[nH]nc(NC(=O)c3ccccc3F)c2Br)cc1,-
SMILES,Dicer processing
Clc1ccc(-c2csc(-c3[nH]ncc3Br)n2)cc1,-
COc1ccc(-c2nc3n(n2)C(c2ccc4c(c2)OCO4)C2=C(CC(C)(C)CC2=O)N3)cc1OC (centres undefined),3
N#Cc1c(-c2cccnc2)[nH]c(=S)[nH]c1=O,-
OC(CN1CCOCC1)Cn1c2ccc(Br)cc2c2cc(Br)cc(Br)c21 (centres undefined),-
Nc1ncnc2oc(-c3ccccc3)c(-c3ccccc3)c12,-
Cc1cc(C)cc(NC(=O)c2cc3n(n2)C(C(F)(F)F)CC(c2ccco2)N3)c1 (centres undefined),-
CCOC(=O)C1=C(C)NC2=C(C(=O)CCC2)C1c1ccccc1Br (centres undefined),-
COc1ccc(-c2nnc(SCCC(=O)O)o2)cc1,-
O=S(=O)(Oc1cccc2cccnc12)c1ccc(C(F)(F)F)cc1C(F)(F)F,-
CCOc1ccc2c(=O)c(Oc3ccccc3Br)c(C(F)(F)F)oc2c1,-
O=C(O)CCC(=O)N1c2ccccc2NC2=C(C(=O)CC(c3ccccc3)C2)C1c1cccc(F)c1 (centres undefined),-
O=C(NC(=S)Nc1ccccc1Cl)c1ccc(F)cc1F,10
Cc1nn(-c2ccccc2)c(C)c1C=NN1CCN(Cc2ccccc2)CC1,-
O=S(=O)(c1ccc(-c2oc3cc(S(=O)(=O)N4CCCCC4)ccc3c2Cl)cc1)N1CCCCC1,-
COC(=O)c1sc(N2C(=O)c3oc4ccccc4c(=O)c3C2c2cccc(Cl)c2)nc1C (centres undefined),-
CCCC(C)NC(=O)Cn1cnc2c1c(=O)n(C)c(=O)n2C (centres undefined),-
O=C(c1cncc(-c2cccs2)c1)N1CCN(C2c3ccccc3-c3ccccc32)CC1,-
CCOC(=O)C(=CNCCNc1ccc(C(F)(F)F)cc1[N+](=O)[O-])C(=O)OCC,-
CCOc1ccc(S(=O)(=O)n2c(C)nc3ccccc32)cc1,-
COC(=O)CSC1=C(C#N)C(c2ccc(O)cc2)CC(=O)N1 (centres undefined),-
COc1ccc(-c2cc(C(F)(F)F)n3nc(C(N)=O)c(Br)c3n2)cc1,-
Cc1ccc(/C=C/c2onc(C)c2[N+](=O)[O-])o1,-
COc1ccc(OC)c(S(=O)(=O)c2ccc(Cl)cc2[N+](=O)[O-])c1,4.21
Nc1ccc2nc(CCC(=O)O)[nH]c2c1,-
CN(C)/C=N/c1nnc(Sc2nc3cc(Cl)ccc3s2)s1,-
SMILES,Dicer processing
COc1ccc(-c2noc(-c3cc(C)cc(C)c3)n2)cc1,-
C(=C\c1ccc2c(c1)OCO2)/C1=NN(c2ccccc2)C(c2ccc3c(c2)OCO3)C1 (centres undefined),-
CN(C)/C=C/C=C/C=C/C(=O)c1ccc(Br)cc1,4.53
C#CCN1C(=O)C(O)(CC(=O)c2cc(C)ccc2C)c2ccccc21 (centres undefined),-
Cc1cc2nc(NC3=NCN(Cc4cccnc4)CN3)nc(C)c2cc1C,-
O=C(Nc1ncc(Cc2ccccc2)s1)c1cc2ccccc2c(=O)o1,-
CCOc1ccc2c(c1)-c1c(sn(-c3ccc(OC)cc3)c1=S)C(C)(C)N2,6.7
CC1CN(c2ncc(C(=O)OCc3ccccc3)c(C(F)(F)F)n2)CC(C)O1 (centres undefined),-
CN(C)c1ccc(C2Nc3cccc4cccc(c34)N2)cc1,-
O=C(CN1C(=O)C2CCCCC2C1=O)N1CCN(c2ccc(F)cc2)CC1 (centres undefined),6.5
O=C(CSc1nnc2c(n1)-c1cccc3cccc-2c13)Nc1ccc(Cl)cn1,-
Cc1ccc(N)c(C(=O)Nc2ccc(Cl)cc2)c1,5.1
COC(=O)c1cc(Cl)cc2c1N[S@](=O)S2,-
CCOC(=O)NC(=S)NC(C)(C)C,-
CCc1nc(N)nc2c1C(=O)CC(C)(C)C2,-
O=C(C1c2ccccc2Oc2ccccc21)N1CCCC1,4
Cc1nc(S(=O)(=O)NCc2ccc3c(c2)CCO3)cn1C,-
CCC(C)OC(=O)C(C)Oc1ccc2c(=O)c(-c3ccc(Cl)cc3)coc2c1 (centres undefined),-
O=C(Cn1nc(C(F)F)cc1C1CC1)N1CCCC1,3.1
CC[n+]1c(C)n(-c2ccccc2)c2ccccc21,10
Clc1cc(Cl)c(Cl)c(-n2cccc2)c1Cl,-
O=C1CC(c2ccccc2)CC(=O)N1c1cccc2c1CCCC2,-
CCOC(=O)c1ccc2[nH]cc(C(=O)OCC)c(=O)c2c1,-
CCCOC(=O)COc1ccc2c(=O)c(-c3ccc(OC)c(OC)c3)c(C(F)(F)F)oc2c1,-
CCC(C)Nc1ncnc2sc3c(c12)CCCC3 (centres undefined),-
COCc1cc(=O)n2[nH]c(NC(C)=O)nc2n1,-
CCOc1ccc2c(c1)C(C)CC(C)(C)N2C(=O)NC1CCCCC1 (centres undefined),-
N#Cc1c(-c2ccccc2)nc(N/N=C/c2ccco2)[nH]c1=O,-
Cc1cc(O)cc(C)c1NS(=O)(=O)c1ccccc1,3.5

# Source: PubChem (Center for Chemical Genomics, University of Michigan)
